The source made the active and inactive calls. Rule for the calls: active = hit-call score of the fitted dose curve at least 0.9, where 1 is the maximum; inactive = score below 0.9.
Legend:
[1] = read-out: TIMP metallopeptidase inhibitor 1 (TIMP1), TIMP1 (gene 7076); assay: BSK_hDFCGF_TIMP1: BioMAP Diversity Plus: hDFCGF Assay for TIMP metallopeptidase inhibitor 1 (TIMP1) Biomarker Activity (AID 2283062); settings: primary human foreskin fibroblasts; actives raise or lower the signal
Procedure, shortened: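 TIMP-1 measured by ELISA 24 h after chemical dosing of primary human skin fibroblasts, with gain or loss fitted relative to DMSO. Parallel SRB staining (560 nm) monitored overt cytotoxicity.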

[2] = read-out: Monokine induced gamma interferon (MIG), CXCL9 (gene 4283); assay: BSK_hDFCGF_MIG: BioMAP Diversity Plus: hDFCGF Assay for Monokine induced gamma interferon (MIG) Biomarker Activity (AID 2283063); settings: primary human foreskin fibroblasts; actives raise or lower the signal
Procedure, shortened: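 Human primary foreskin fibroblasts in the hDFCGF system, exposed to test chemical for 24 h; MIG measured by ELISA. Bidirectional curve fitting against DMSO negative control as activity baseline.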

[3] = read-out: Matrix Metallopeptidase 1 (MMP1), MMP1 (gene 4312); assay: BSK_hDFCGF_MMP1: BioMAP Diversity Plus: hDFCGF Assay for Matrix Metallopeptidase 1 (MMP1) Biomarker Activity (AID 2283064); settings: primary human foreskin fibroblasts; actives raise or lower the signal
Procedure, shortened: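 Primary human foreskin fibroblasts in the hDFCGF system were dosed with test chemical, and MMP1 was measured by ELISA 24 h later. Values come from bidirectional curve fitting against the DMSO baseline.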

[4] = read-out: Vascular cell adhesion molecule 1 (VCAM1), VCAM1 (gene 7412); assay: BSK_hDFCGF_VCAM1: BioMAP Diversity Plus: hDFCGF Assay for Vascular cell adhesion molecule 1 (VCAM1) Biomarker Activity (AID 2283065); settings: primary human foreskin fibroblasts; actives raise or lower the signal;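 for AC50: VCAM-1 protein level quantified by ELISA after 24 h chemical exposure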
Procedure, shortened: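 ELISA readout of VCAM-1 on human dermal fibroblast primary cultures, 24 h after chemical exposure. Gain or loss of signal fitted in both directions against DMSO baseline.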

[5] = read-out: Plasminogen activator inhibitor-1 (PAI1), SERPINE1 (gene 5054); assay: BSK_hDFCGF_PAI1: BioMAP Diversity Plus: hDFCGF Assay for Plasminogen activator inhibitor-1 (PAI1) Biomarker Activity (AID 2283066); settings: primary human foreskin fibroblasts; actives raise or lower the signal
Procedure, shortened: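 PAI-1 levels, determined by ELISA, served as the endpoint in human foreskin fibroblast cultures exposed to compound for 24 h, with DMSO as baseline.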

[6] = read-out: Intercellular Adhesion Molecule 1 (ICAM1), ICAM1 (gene 3383); assay: BSK_KF3CT_ICAM1: BioMAP Diversity Plus: KF3CT Assay for Intercellular Adhesion Molecule 1 (ICAM1) Biomarker Activity (AID 2283067); settings: primary human keratinocytes with fibroblasts; actives raise or lower the signal
Procedure, shortened: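 Cell-surface ICAM-1 was measured by ELISA 24 h after dosing primary human skin keratinocytes co-cultured with fibroblasts. Parallel SRB staining tracked overt cytotoxicity. Gain or loss of signal was fitted relative to DMSO.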

[7] = read-out: Interferon-gamma inducible Protein 10 (IP10), CXCL10 (gene 3627); assay: BSK_KF3CT_IP10: BioMAP Diversity Plus: KF3CT Assay for Interferon-gamma inducible Protein 10 (IP10) Biomarker Activity (AID 2283068); settings: primary human keratinocytes with fibroblasts; actives raise or lower the signal
Procedure, shortened: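 Signal is secreted/surface IP-10 by ELISA in a human primary skin co-culture of keratinocytes and foreskin fibroblasts, taken 24 h post-dosing; DMSO served as negative control.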

[8] = BSK_KF3CT_SRB: Viability Assessment in the BioMAP Diversity Plus: KF3CT Assay (AID 2283069); settings: primary human keratinocytes with fibroblasts;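 note: total protein by sulforhodamine B staining as a cytotoxicity measure; read 24 h after compound addition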
Procedure, shortened: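 Human primary keratinocyte plus foreskin fibroblast co-culture exposed to chemicals for 24 h. Total protein measured by 0.1% sulforhodamine B staining after 10% TCA fixation, read at 560 nm; bidirectional fitting versus DMSO baseline.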

[9] = read-out: Interleukin-1 alpha (IL1a), IL1A (gene 3552); assay: BSK_KF3CT_IL1a: BioMAP Diversity Plus: KF3CT Assay for Interleukin-1 alpha (IL1a) Biomarker Activity (AID 2283070); settings: primary human keratinocytes with fibroblasts; actives raise or lower the signal
Procedure, shortened: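 Human keratinocyte plus foreskin fibroblast primary co-culture, sampled 24 h after chemical dosing. IL-1a measured by ELISA; responses fitted bidirectionally against DMSO baseline (negative control), so gain or loss of signal both count.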

[10] = read-out: TIMP metallopeptidase inhibitor 2 (TIMP2), TIMP2 (gene 7077); assay: BSK_KF3CT_TIMP2: BioMAP Diversity Plus: KF3CT Assay for TIMP metallopeptidase inhibitor 2 (TIMP2) Biomarker Activity (AID 2283071); settings: primary human keratinocytes with fibroblasts; actives raise or lower the signal
Procedure, shortened: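 Keratinocyte–fibroblast co-culture, 24 h exposure; TIMP-2 ELISA, DMSO-normalised bidirectional fit. Parallel SRB (0.1%, TCA-fixed, 560 nm) total-protein staining gauges cytotoxicity.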

[11] = read-out: Transforming growth factor beta 1 (TGFb1), TGFB1 (gene 7040); assay: BSK_KF3CT_TGFb1: BioMAP Diversity Plus: KF3CT Assay for Transforming growth factor beta 1 (TGFb1) Biomarker Activity (AID 2283072); settings: primary human keratinocytes with fibroblasts; actives raise or lower the signal
Procedure, shortened: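 Signal changes in either direction, relative to DMSO, define activity here. TGF-b1 is read by ELISA from a human keratinocyte-fibroblast co-culture 24 h post-dose.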

[12] = read-out: C-C motif chemokine 2 (Homo sapiens) (UniProt P13500); assay: BSK_KF3CT_MCP1: BioMAP Diversity Plus: KF3CT Assay for Monocyte Chemoattractant Protein 1 (MCP1/CCL2) Biomarker Activity (AID 2283073); settings: primary human keratinocytes with fibroblasts; actives raise or lower the signal
Procedure, shortened: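 ELISA read-out of MCP-1, 24 h post-dose, in primary human skin keratinocytes co-cultured with fibroblasts. Parallel SRB staining monitors cytotoxicity; changes fitted both directions relative to DMSO.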

[13] = read-out: Matrix Metallopeptidase 9 (MMP9), MMP9 (gene 4318); assay: BSK_KF3CT_MMP9: BioMAP Diversity Plus: KF3CT Assay for Matrix Metallopeptidase 9 (MMP9) Biomarker Activity (AID 2283074); settings: primary human keratinocytes with fibroblasts; actives raise or lower the signal;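 for AC50: MMP9 protein level quantified by ELISA in the co-culture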
Procedure, shortened: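 Keratinocyte plus foreskin fibroblast human primary skin co-culture was dosed with chemical and MMP-9 was quantified by ELISA 24 h later. Bidirectional curve fitting used DMSO as negative control and activity baseline.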

[14] = read-out: urokinase plasminogen activator (uPA), PLAU (gene 5328); assay: BSK_KF3CT_uPA: BioMAP Diversity Plus: KF3CT Assay for urokinase plasminogen activator (uPA) Biomarker Activity (AID 2283075); settings: primary human keratinocytes with fibroblasts; actives raise or lower the signal
Procedure, shortened: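 Human keratinocyte plus foreskin fibroblast primary co-culture exposed to chemical for 24 h. uPA levels were quantified by ELISA, and activity was fitted bidirectionally against a DMSO negative-control baseline.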

[15] = read-out: CD40, CD40 (gene 958); assay: BSK_LPS_CD40: BioMAP Diversity Plus: LPS Assay for CD40 Biomarker Activity (AID 2283076); settings: primary human HUVEC with PBMC; actives raise or lower the signal
Procedure, shortened: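 In the LPS system of human endothelial cells with peripheral blood mononuclear cells, CD40 levels were read by ELISA 24 h post-treatment. Signal changes in either direction were fitted against the DMSO baseline, with parallel SRB protein staining.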

[16] = read-out: E-selectin (Homo sapiens) (UniProt P16581); assay: BSK_LPS_Eselectin: BioMAP Diversity Plus: LPS Assay for Eselectin Biomarker Activity (AID 2283077); settings: primary human HUVEC with PBMC; actives raise or lower the signal
Procedure, shortened: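 E-selectin ELISA on LPS-stimulated endothelial cell/PBMC co-cultures, read 24 h post-treatment; gains and losses fitted against DMSO. Parallel SRB staining (0.1% SRB after 10% TCA fixation, 560 nm) flags overt cytotoxicity.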

[17] = read-out: Interleukin-8 (IL8), CXCL8 (gene 3576); assay: BSK_LPS_IL8: BioMAP Diversity Plus: LPS Assay for Interleukin-8 (IL8) Biomarker Activity (AID 2283078); settings: primary human HUVEC with PBMC; actives raise or lower the signal
Procedure, shortened: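 ELISA read-out of IL-8 after 24 h chemical treatment of LPS-activated endothelial/PBMC human primary co-cultures. Changes either up or down relative to DMSO; overt cytotoxicity checked by sulforhodamine B staining in parallel wells.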

[18] = BSK_LPS_SRB: Viability Assessment in the BioMAP Diversity Plus: LPS Assay (AID 2283079); settings: primary human HUVEC with PBMC;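 note: total protein by sulforhodamine B absorbance as a cytotoxicity measure; measured one day after compound addition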
Procedure, shortened: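 SRB viability endpoint: cells fixed with 10% TCA, stained with 0.1% SRB, read at 560 nm, 24 h post-dose. HUVEC/PBMC co-culture; signal change in either direction scored relative to DMSO.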

[19] = read-out: Interleukin-1 alpha (IL1a), IL1A (gene 3552); assay: BSK_LPS_IL1a: BioMAP Diversity Plus: LPS Assay for Interleukin-1 alpha (IL1a) Biomarker Activity (AID 2283080); settings: primary human HUVEC with PBMC; actives raise or lower the signal
Procedure, shortened: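 Readout is IL-1a level by ELISA, 24 h post-dose, fitted as gain or loss relative to DMSO. System: LPS-activated human primary co-culture of vascular endothelium and peripheral blood mononuclear cells, with parallel SRB total-protein cytotoxicity.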

[20] = read-out: Monocyte Chemoattractant Protein-1 (MCP1), CCL2 (gene 6347); assay: BSK_LPS_MCP1: BioMAP Diversity Plus: LPS Assay for Monocyte Chemoattractant Protein-1 (MCP1) Biomarker Activity (AID 2283081); settings: primary human HUVEC with PBMC; actives raise or lower the signal;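 for AC50: secreted MCP-1 protein quantified by ELISA in culture supernatant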
Procedure, shortened: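 Secreted MCP-1 read by ELISA at 24 h post-dosing in an LPS-activated co-culture of endothelial cells with peripheral blood mononuclear cells. Fits run in both directions, DMSO as baseline; parallel SRB staining tracks overt cytotoxicity.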

Measured: AC50

Sequence of E-selectin (Homo sapiens) (P16581 whole entry, looked up): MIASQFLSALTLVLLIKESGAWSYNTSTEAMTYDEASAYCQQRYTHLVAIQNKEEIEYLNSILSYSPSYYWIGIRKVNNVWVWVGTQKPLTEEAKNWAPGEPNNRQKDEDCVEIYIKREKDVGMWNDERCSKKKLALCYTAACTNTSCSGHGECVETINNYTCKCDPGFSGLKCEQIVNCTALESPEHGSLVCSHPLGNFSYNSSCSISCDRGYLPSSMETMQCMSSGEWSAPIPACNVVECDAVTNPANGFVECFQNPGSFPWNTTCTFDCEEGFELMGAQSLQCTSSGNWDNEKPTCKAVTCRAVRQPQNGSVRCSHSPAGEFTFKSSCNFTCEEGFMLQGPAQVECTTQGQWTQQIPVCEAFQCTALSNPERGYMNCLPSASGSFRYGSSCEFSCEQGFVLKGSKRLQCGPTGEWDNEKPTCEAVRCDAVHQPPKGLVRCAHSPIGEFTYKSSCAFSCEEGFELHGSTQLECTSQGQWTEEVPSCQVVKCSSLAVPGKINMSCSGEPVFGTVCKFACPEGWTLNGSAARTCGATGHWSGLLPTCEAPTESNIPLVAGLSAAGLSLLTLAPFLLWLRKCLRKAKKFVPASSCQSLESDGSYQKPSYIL

O=NO
inactive: all assays above

CCN(CC)CCOc1ccc(C(=C(Cl)c2ccccc2)c2ccccc2)cc1
active: [1] 13.6 µM | [2] 13 µM | [3] 13.2 µM | [4] 14.1 µM | [5] 9.48 µM | [6] 14 µM | [7] 13.5 µM | [8] 12 µM | [9] 14.5 µM | [10] 12.6 µM | [11] 12.4 µM | [12] 14.3 µM | [13] 11.7 µM | [14] 13.7 µM | [15] 8.67 µM | [16] 13.3 µM | [17] 11.3 µM | [18] 10.4 µM | [19] 8.81 µM | [20] 14.3 µM

CC(C)c1cccc(C(C)C)c1NC(=O)NS(=O)(=O)c1cc(C(C)(C)O)co1
active: [16] 0.148 µM | [17] 0.152 µM
not listed: [10]
inactive: all other assays above

CN(C)C(=O)NC1(c2ccccc2)CCN(CC[C@@]2(c3ccc(F)c(F)c3)CN(C(=O)c3ccccc3)CCO2)CC1
inactive: all assays above

COC(=O)CCCC(=O)OC
not listed: [10]
inactive: all other assays above

Cn1cnc2c1c(=O)[nH]c(=O)n2C
inactive: all assays above

CCCCCCCCCCCCCCCCO
active: [2] 0.777 µM
not listed: [10]
inactive: all other assays above

— PubChem BioAssay (EPA / NIEHS)
